Each structure is given as a SMILES string. Among all 39,000 compounds or so, about 1,500 (3.8%) were called active. What follows is part of a selection rich in actives, with near analogues and random picks from the rest.

The assay relates to HSkMC (human skeletal muscle cells). The assay can be described thus: cytotoxicity call (relative viability < 0.9). Conditions: 10 µM.
Consider `CCN(CC)CCOc1ccc(C(=C(Cl)c2ccccc2)c2ccccc2)cc1.O=C(O)CC(O)(CC(=O)O)C(=O)O`, for which the cytotoxicity call is “inactive”.

Consider `C=CCN1C(=O)[C@@]2(O[C@@H](CCO)[C@H]([Si](C)(C)c3ccc(OC)cc3)[C@H]2C)c2cc(N3C(=O)c4cccc5cccc3c45)ccc21`, for which the cytotoxicity call was “active”.

In the case of `O=c1nc[nH]c2c1ncn2[C@H]1CC[C@@H](CO)O1`, the cytotoxicity call was “inactive”.

`CC[C@H](C)n1ncn(-c2ccc(N3CCN(c4ccc(OC[C@H]5CO[C@](Cn6cncn6)(c6ccc(Cl)cc6Cl)O5)cc4)CC3)cc2)c1=O`: the cytotoxicity call is “active”.

`C[C@@H]1CN([C@@H](C)CO)C(=O)c2cccc(NC(=O)CCCCCC(=O)Nc3ccccc3N)c2O[C@H]1CN(C)Cc1ccc(-c2ccccc2)cc1`: the cytotoxicity call is “inactive”.

Take `C[C@@H]1CCCCO[C@@H](CN(C)C(=O)Nc2cccc3ccccc23)[C@H](C)CN([C@H](C)CO)C(=O)c2cc(NC(=O)Nc3ccc(C(F)(F)F)cc3)ccc2O1`: the cytotoxicity call was “inactive”.

As for `C[C@@H]1CN([C@H](C)CO)C(=O)c2cc(C#Cc3ccccc3F)cnc2O[C@H]1CN(C)C(=O)c1ccc2c(c1)OCO2`, the cytotoxicity call is “inactive”.

In the case of `COc1ccc(S(=O)(=O)N(C)C[C@H]2OCCCC[C@H](C)Oc3ccc(NS(=O)(=O)c4cn(C)cn4)cc3C(=O)N([C@@H](C)CO)C[C@H]2C)cc1`, the cytotoxicity call was “active”.

With `C[C@@H]1CCCCO[C@H](CN(C)S(=O)(=O)c2ccccc2)[C@H](C)CN([C@@H](C)CO)C(=O)c2cc(NC(=O)Nc3ccc(F)cc3)ccc2O1`, the cytotoxicity call was “inactive”.

With `Cc1ccc(Nc2nnc(-c3ccccc3)c3ccccc23)cc1`, the cytotoxicity call was “inactive”.

Consider `Cc1ccc(S(=O)(=O)N(C)C[C@@H]2Oc3c(NC(=O)c4ccncc4)cccc3C(=O)N([C@H](C)CO)C[C@@H]2C)cc1`, for which the cytotoxicity call was “inactive”.

Regarding `C[C@@H]1CN([C@H](C)CO)C(=O)c2cc(NC(=O)Nc3ccc(C(F)(F)F)cc3)ccc2O[C@@H](C)CCCCO[C@H]1CN(C)S(=O)(=O)c1cn(C)cn1`, the cytotoxicity call is “inactive”.

On to `COc1ccc(NC(=O)N(C)C[C@@H]2OCCCC[C@H](C)Oc3ccc(NC(=O)Nc4c(C)noc4C)cc3C(=O)N([C@@H](C)CO)C[C@H]2C)cc1`, for which the cytotoxicity call is “inactive”.

As for `Cc1noc(C)c1NC(=O)N(C)C[C@@H]1OCCCC[C@H](C)Oc2ccc(NS(=O)(=O)c3ccccc3)cc2C(=O)N([C@@H](C)CO)C[C@@H]1C`, the cytotoxicity call is “inactive”.

For `CCCCC(=O)OC1CCC2C3CCc4cc(O)ccc4C3CCC12C` (centres undefined), the cytotoxicity call is “inactive”.

Turning to `COc1ccc(C#Cc2cnc3c(c2)C(=O)N([C@@H](C)CO)C[C@@H](C)[C@H](CN(C)C(=O)CN(C)C)O3)cc1`, the cytotoxicity call is “inactive”.

On to `COC(=O)[C@@H]1OC(=O)[C@H]2O[C@@]23[C@]2(C)[C@@H](O)C[C@H]4C(C)(C)[C@H](OC(C)=O)C[C@H](OC(C)=O)[C@]4(C)[C@@H]2CC[C@@]13C`, for which the cytotoxicity call was “inactive”.

Consider `C=CC[C@@H](CC(=O)N[C@@H](CO)Cc1ccccc1)C(=O)NC[C@H](OC(=O)[C@@H](CC=C)Cc1ccc(F)cc1)c1ccccc1`, for which the cytotoxicity call is “inactive”.

For `COC(=O)C[C@H]1CC[C@H](N)[C@@H](CO)O1`, the cytotoxicity call was “inactive”.

Regarding `C[C@H]1CCCCO[C@@H](CN(C)Cc2ccncc2)[C@@H](C)CN([C@@H](C)CO)C(=O)c2cc(NC(=O)C3CCCCC3)ccc2O1`, the cytotoxicity call was “inactive”.

For the molecule `COc1ccc(CN(C)C[C@H]2OCCCC[C@H](C)Oc3ccc(NC(=O)Nc4ccc(C(F)(F)F)cc4)cc3C(=O)N([C@H](C)CO)C[C@@H]2C)cc1`, the cytotoxicity call was “active”.

As to `Cc1ccc(S(=O)(=O)Nc2ccc3c(c2)C(=O)N([C@@H](C)CO)C[C@H](C)[C@H](CN(C)S(=O)(=O)c2cn(C)cn2)O3)cc1`, the cytotoxicity call was “inactive”.

`CO[C@@H]1CN(C)C(=O)c2ccc(NS(C)(=O)=O)cc2OC[C@H](C)N(C(=O)CN(C)C)C[C@@H]1C`: the cytotoxicity call is “inactive”.

With `C[C@@H]1CCCCO[C@@H](CN(C)C(=O)Nc2ccc(C(F)(F)F)cc2)[C@@H](C)CN([C@H](C)CO)C(=O)c2cc(NS(=O)(=O)c3ccc(Cl)cc3)ccc2O1`, the cytotoxicity call is “inactive”.

For `C[C@@H]1CN([C@@H](C)CO)C(=O)c2cc(NC(=O)CCCN(C)C)ccc2O[C@H]1CN(C)Cc1ccc2c(c1)OCO2`, the cytotoxicity call is “inactive”.

In the case of `O=C(C[C@H]1C=C[C@@H](NC(=O)c2cccc(F)c2)[C@H](CO)O1)NCCN1CCCC1`, the cytotoxicity call is “inactive”.

For `Nc1ncn([C@@H]2O[C@H](CO)[C@@H](O)[C@H]2O)c(=O)n1`, the cytotoxicity call was “active”.

With `C[C@@H]1CCCCO[C@@H](CN(C)S(C)(=O)=O)[C@@H](C)CN([C@@H](C)CO)C(=O)c2cc(NC(=O)CCCN(C)C)ccc2O1`, the cytotoxicity call is “inactive”.

In the case of `C[C@H](CO)N1C[C@H](C)[C@H](CN(C)CC2CCCCC2)OCCCC[C@H](C)Oc2ccc(NC(=O)Nc3ccc(C(F)(F)F)cc3)cc2C1=O`, the cytotoxicity call is “active”.

On to `O=C(C[C@@H]1CC[C@@H](NC(=O)c2cnccn2)[C@H](CO)O1)NCc1ccccc1F`, for which the cytotoxicity call was “inactive”.

Regarding `C[C@@H]1CCCCO[C@H](CN(C)C(=O)Nc2ccccc2)[C@@H](C)CN([C@@H](C)CO)C(=O)c2cc(NC(=O)Cc3ccccc3)ccc2O1`, the cytotoxicity call is “inactive”.

In the case of `COC(=O)C[C@@H]1CC[C@@H]2[C@H](COC[C@H](O)CN2S(=O)(=O)c2ccc(F)cc2)O1`, the cytotoxicity call is “inactive”.

For the molecule `C[C@H](CO)N1C[C@H](C)[C@@H](CN(C)Cc2ccc(Cl)c(Cl)c2)Oc2c(NC(=O)Nc3ccc(F)cc3)cccc2C1=O`, the cytotoxicity call is “active”.

For the molecule `CO[C@H]1O[C@H](CO)[C@@H](OC(=O)Nc2ccccc2-c2ccccc2)[C@H](OC(=O)Nc2ccccc2)[C@@H]1OC(=O)Nc1ccccc1`, the cytotoxicity call was “inactive”.

Consider `C[C@@H]1CN([C@H](C)CO)C(=O)c2cc(NS(=O)(=O)c3ccc(F)cc3)ccc2O[C@H]1CN(C)Cc1ccncc1`, for which the cytotoxicity call is “inactive”.

With `C[C@@H]1CCCCO[C@@H](CN(C)C(=O)Nc2ccc(F)cc2)[C@@H](C)CN([C@@H](C)CO)C(=O)c2cc(NC(=O)Cc3ccccc3)ccc2O1`, the cytotoxicity call is “inactive”.

In the case of `CO[C@@H]1CN(C)C(=O)c2ccc(NC(=O)C3CC3)cc2OC[C@H](C)N(C(=O)CN2CCOCC2)C[C@@H]1C`, the cytotoxicity call is “inactive”.

For the molecule `COc1ccc(S(=O)(=O)N2c3ccc(Cl)cc3[C@](O)(c3ccccc3Cl)[C@@H]2C(=O)N2CCC[C@H]2C(N)=O)cc1OC`, the cytotoxicity call is “inactive”.

With `COc1ccc(CN(C)C[C@@H]2OCCCC[C@@H](C)Oc3ccc(NC(=O)c4ccncc4)cc3C(=O)N([C@H](C)CO)C[C@H]2C)cc1`, the cytotoxicity call is “inactive”.

Take `C[C@H](CO)N1C[C@H](C)[C@@H](CN(C)Cc2ccc(Oc3ccccc3)cc2)Oc2ccc(NS(=O)(=O)c3ccc(Cl)cc3)cc2C1=O`: the cytotoxicity call is “inactive”.

For `C[C@@H]1CCCCO[C@H](CN(C)C(=O)Cc2ccccc2)[C@H](C)CN([C@H](C)CO)C(=O)c2cc(NS(=O)(=O)c3cccs3)ccc2O1`, the cytotoxicity call is “inactive”.

For the molecule `C[C@@H]1CN([C@@H](C)CO)C(=O)Cc2cc(NS(=O)(=O)c3cn(C)cn3)ccc2O[C@@H]1CN(C)Cc1ccncc1`, the cytotoxicity call is “inactive”.

In the case of `COc1ccc([Si](C)(C)[C@H]2[C@H](CCO)O[C@@]3(C(=O)N(Cc4cccc(N5C(=O)c6cccc7cccc5c67)c4)c4ccccc43)[C@@H]2C)cc1`, the cytotoxicity call is “inactive”.

Consider `COc1ccc(S(=O)(=O)Nc2ccc3c(c2)CC(=O)N([C@@H](C)CO)C[C@@H](C)[C@@H](CN(C)S(=O)(=O)c2c(C)noc2C)O3)cc1`, for which the cytotoxicity call is “inactive”.

Regarding `CCCc1cc(=O)n2ncnc2[nH]1`, the cytotoxicity call was “inactive”.

Take `O=C1CCCNc2ccc(Cl)cc21`: the cytotoxicity call was “inactive”.

For the molecule `CCCNC(=O)N(C)C[C@@H]1Oc2cc(C#Cc3cccc(F)c3)ccc2S(=O)(=O)N([C@@H](C)CO)C[C@@H]1C`, the cytotoxicity call is “inactive”.

On to `C[C@@H]1CN([C@H](C)CO)C(=O)Cc2cc(NC(=O)Nc3ccc(F)cc3)ccc2O[C@H]1CN(C)C(=O)Nc1ccc(C(F)(F)F)cc1`, for which the cytotoxicity call was “inactive”.

As for `O=C(CN1CCOCC1)N[C@@H]1CC[C@H](CCn2cc(C3CC3)nn2)O[C@H]1CO`, the cytotoxicity call was “inactive”.

For `C[C@@H]1CN([C@H](C)CO)C(=O)CCCn2cc(nn2)CO[C@H]1CN(C)C(=O)Nc1ccc(N2CCN(C)CC2)cc1`, the cytotoxicity call is “inactive”.

As for `C[C@H](CO)N1C[C@H](C)[C@H](CN(C)C(=O)Nc2cccc3ccccc23)Oc2ccc(NC(=O)Nc3ccc4c(c3)OCO4)cc2CC1=O`, the cytotoxicity call is “inactive”.

With `C[C@@H]1CN([C@@H](C)CO)C(=O)Cc2cc(NC(=O)Cc3ccccc3)ccc2O[C@H]1CN(C)Cc1ccc(C(F)(F)F)cc1`, the cytotoxicity call is “inactive”.

Consider `C[C@@H]1CN([C@H](C)CO)C(=O)c2cc(NC(=O)Nc3ccc(C(F)(F)F)cc3)ccc2O[C@H]1CN(C)Cc1ccc(Cl)c(Cl)c1`, for which the cytotoxicity call was “active”.

With `COc1ccc2c3c([nH]c2c1)[C@H](CO)N(C[C@]13CCN(CC1)Cc1cc(on1)-c1ccccc1)C(=O)Nc1ccc(cc1)F`, the cytotoxicity call was “active”.

As for `CN(C)CCCCCCNC(=O)[C@@H]1C[C@@H]2C(=O)NCC(=O)N2[C@@H]1c1cccc(OCCO)c1`, the cytotoxicity call is “inactive”.

Take `C/C=C/c1cccc(-c2nc(C(=O)NCc3ccc(OC)cc3)cc3c2[C@@H](CCO)N([S@@](=O)C(C)(C)C)C3)c1`: the cytotoxicity call is “inactive”.

For the molecule `C[C@H](CO)N1C[C@H](C)[C@H](CN(C)Cc2ccc(C(F)(F)F)cc2)Oc2ccc(NC(=O)Nc3ccccc3)cc2CC1=O`, the cytotoxicity call is “active”.

As for `CC(C)NC(=O)Nc1cccc2c1O[C@H](CN(C)Cc1ccc3c(c1)OCO3)[C@@H](C)CN([C@H](C)CO)C2=O`, the cytotoxicity call was “inactive”.

On to `C[C@@H]1CN([C@H](C)CO)C(=O)c2cc(NS(=O)(=O)c3ccc(Cl)cc3)ccc2O[C@@H](C)CCCCO[C@H]1CN(C)C(=O)Nc1ccc(C(F)(F)F)cc1`, for which the cytotoxicity call is “active”.

On to `C[C@@H](NC(=O)C[C@H]1CC[C@@H](NC(=O)CN2CCOCC2)[C@@H](CO)O1)c1ccccc1`, for which the cytotoxicity call was “inactive”.

Consider `COc1ccc(NC(=O)Nc2ccc3c(c2)CC(=O)N([C@H](C)CO)C[C@H](C)[C@H](CN(C)Cc2ccc(Cl)c(Cl)c2)O3)cc1`, for which the cytotoxicity call was “inactive”.

With `C[C@@H]1CN([C@H](C)CO)C(=O)c2c(c3ccccc3n2C)-c2ccccc2CO[C@H]1CN(C)Cc1ccc2c(c1)OCO2`, the cytotoxicity call was “inactive”.

As to `C[C@@H](O[C@H]1OCCN(Cc2n[nH]nc2CN(C)C)[C@H]1c1ccc(F)cc1)c1cc(C(F)(F)F)cc(C(F)(F)F)c1`, the cytotoxicity call was “inactive”.

For `CCCCCCCCCCNc1cc(CO)c2cc[nH]c2c1`, the cytotoxicity call was “inactive”.

These data come from the antibiotic and cytotoxicity screens of Wong et al. (2023).
